We go through nine molecules from PubChem BioAssay (NCI).

Assay in all cases: NCI-60 one-dose screen, 48 h (100 = growth as untreated, 0 = no growth, -100 = all killed)
The test system of one test is NCI-H23 lung. The following applies: 10 µM unless noted.
Another test deals with NCI-H226 lung. The following applies: 10 µM unless noted.
Another test relates to NCI-H322M lung. The following applies: 10 µM unless noted.
In another test the test system is NCI-H460 lung. The following applies: 10 µM unless noted.
The next test relates to HOP-92 NSCLC. The following applies: 10 µM.
The subject of another test is NCI-H522 lung. The following applies: 10 µM.
Another test relates to A549/ATCC NSCLC. The following applies: 10 µM unless noted.
Another test has as its system 786-0 renal. The following applies: 10 µM unless noted.
For a further test, the system named is COLO 205 colon. The following applies: 10 µM unless noted.
The next test has as its system DU-145 prostate. The following applies: 10 µM unless noted.
Another test has as its system K-562 leukemia. The following applies: 10 µM unless noted.
The next test relates to MALME-3M melanoma. The following applies: 10 µM unless noted.
The test system of the next test is MDA-MB-231 breast. The following applies: 10 µM unless noted.
A further test has as its system RXF 393 renal. The following applies: 10 µM unless noted.
The subject of another test is SF-268 CNS. The following applies: 10 µM unless noted.
The subject of a further test is SF-295 CNS. The following applies: 10 µM unless noted.
A further test deals with SF-539 CNS. The following applies: 10 µM unless noted.
For another test, the system named is UACC-257 melanoma. The following applies: 10 µM unless noted.
The subject of a further test is HOP-62 NSCLC. The following applies: 10 µM unless noted.
In a further test the test system is M14 melanoma. The following applies: 10 µM unless noted.

Compounds without any hit were thinned out: in the full panel of roughly 83,000, 20% have a hit.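 Values shown are percent growth following 48 h exposure of cells in 96-well plates to a single concentration of compound; below 10 was considered active.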 Unmarked numbers belong to inactive results. Calls of active or inactive are those of the source.

For `CCC(CCCN1C(=O)c2ccccc2C1=O)Nc1cc(OC)cc2c(C)ccnc12` (stereo not given), the growth was 117% in the test on NCI-H23 lung; 88.2% in the test with NCI-H226 lung; 104% in the test on NCI-H322M lung; 114% in the test with NCI-H460 lung; 72.4% with HOP-92 NSCLC; 91.8% in the test on NCI-H522 lung. The growth in the test on A549/ATCC NSCLC was 103%; in the test with 786-0 renal, 95.9%; in the test on COLO 205 colon, 104%; in the test with DU-145 prostate, 86.7%; in the test on K-562 leukemia, 72.4%; with MALME-3M melanoma, 111%. Moreover, the growth was 81.1% in the test with MDA-MB-231 breast; -10.2% (active) in the test with RXF 393 renal; 113% with SF-268 CNS; 93.3% with SF-295 CNS; 76.5% in the test with SF-539 CNS; 88.6% in the test on UACC-257 melanoma.

As to `CCCCCCCCCCCCCCCCNC(=O)Nc1ccc(C)c(NC(=O)NCCCCCCCCCCCCCCCC)c1`, the growth in the test on NCI-H23 lung is 111%; with NCI-H226 lung, 98.9%; with NCI-H322M lung, 108%; with HOP-62 NSCLC it was 98%; with A549/ATCC NSCLC, 104%; in the test with 786-0 renal, 118%. Moreover, the growth was 116% in the test with COLO 205 colon; 112% in the test on DU-145 prostate; 105% with K-562 leukemia; 89.8% in the test on MALME-3M melanoma; 89.9% in the test with MDA-MB-231 breast; 108% in the test with RXF 393 renal. The growth in the test with SF-268 CNS was 114%; with SF-295 CNS, 114%; in the test on SF-539 CNS it was 110%; with UACC-257 melanoma, 105%; in the test on M14 melanoma, 108%.

`CCn1cnc(C[C@H](NC(=O)[C@@H](NC(=O)Nc2cc(C(F)(F)F)cc(C(F)(F)F)c2)C(C)(C)C)C(=O)OC)c1`: the growth in the test with NCI-H23 lung is -84.2% [100 µM] (active); in the test with NCI-H226 lung it was -49.5% [100 µM] (active); with NCI-H322M lung it was -96.3% [100 µM] (active); in the test with HOP-62 NSCLC, -95.5% [100 µM] (active); in the test with A549/ATCC NSCLC, -80.1% [100 µM] (active); with 786-0 renal it was -83.9% [100 µM] (active). In addition, the growth with COLO 205 colon was -80% [100 µM] (active); in the test with DU-145 prostate, -95.1% [100 µM] (active); with K-562 leukemia, -47% [100 µM] (active); with MALME-3M melanoma, -82.5% [100 µM] (active); in the test with MDA-MB-231 breast, -93.6% [100 µM] (active); in the test on RXF 393 renal it was -83.7% [100 µM] (active). Besides, the growth was -89.2% [100 µM] (active) in the test with SF-268 CNS; -88.6% [100 µM] (active) in the test with SF-295 CNS; -93.4% [100 µM] (active) in the test with SF-539 CNS; -96.2% [100 µM] (active) in the test on UACC-257 melanoma; -90.8% [100 µM] (active) in the test on M14 melanoma.

Consider `O=C(CCC(=O)N(CCO)CCO)N(CCO)CCO`, for which the growth with NCI-H23 lung is 108%; with NCI-H226 lung, 105%; in the test with NCI-H322M lung, 96%; with HOP-62 NSCLC, 102%; in the test on A549/ATCC NSCLC it was 105%; in the test with 786-0 renal it was 96.4%. In addition, the growth with COLO 205 colon is 98.4%; in the test with DU-145 prostate, 107%; with K-562 leukemia, 96%; with MALME-3M melanoma, 103%; in the test with MDA-MB-231 breast, 109%; in the test with RXF 393 renal it was 113%. Further, the growth in the test with SF-268 CNS was 108%; with SF-295 CNS, 96.4%; in the test on SF-539 CNS, 101%; in the test on UACC-257 melanoma it was 101%; in the test with M14 melanoma it was 99.5%.

Consider `COc1cc(OC)c2c(=O)cc(-c3ccccc3)oc2c1`, for which the growth is 106% in the test with NCI-H23 lung; 101% in the test on NCI-H226 lung; 93.2% in the test with NCI-H322M lung; 104% in the test on NCI-H460 lung; 54.9% with HOP-92 NSCLC; 82.8% with NCI-H522 lung. For the same molecule, the growth was 96.7% with A549/ATCC NSCLC; 49% in the test on 786-0 renal; 117% in the test on COLO 205 colon; 111% in the test on DU-145 prostate; 98.4% in the test with K-562 leukemia; 97.2% in the test on MALME-3M melanoma. In addition, the growth was 97% in the test on MDA-MB-231 breast; 99.8% with RXF 393 renal; 104% in the test on SF-268 CNS; 93.8% in the test with SF-295 CNS; 108% with SF-539 CNS; 97.8% in the test with UACC-257 melanoma.

For `N#CCCCCCCCCCCC#N`, the growth in the test on NCI-H23 lung was 93.8%; in the test with NCI-H226 lung it was 111%; in the test with NCI-H322M lung it was 114%; in the test on HOP-62 NSCLC, 104%; with NCI-H522 lung, 86%; with A549/ATCC NSCLC it was 93.3%. Besides, the growth was 99.9% in the test with 786-0 renal; 111% with COLO 205 colon; 106% in the test on DU-145 prostate; 103% in the test on K-562 leukemia; 139% in the test on MALME-3M melanoma; 105% in the test on MDA-MB-231 breast. Also, the growth with RXF 393 renal is 113%; with SF-268 CNS, 109%; in the test with SF-295 CNS, 92%; with SF-539 CNS, 108%; with UACC-257 melanoma, 87.7%; with M14 melanoma, 103%.

Consider `CC(=O)c1cc(Nc2cc(C)nc(N)n2)cc(C(C)=O)c1`, for which the growth in the test on NCI-H23 lung was 83.2%; with NCI-H226 lung, 101%; with NCI-H322M lung it was 107%; with NCI-H460 lung, 104%; with HOP-92 NSCLC, 71.9%; with NCI-H522 lung, 99.8%. For the same molecule, the growth was 116% in the test with A549/ATCC NSCLC; 95.3% in the test on 786-0 renal; 117% in the test on COLO 205 colon; 91.3% with DU-145 prostate; 81.3% in the test with K-562 leukemia; 45.3% with MALME-3M melanoma. Further, the growth in the test with MDA-MB-231 breast was 106%; in the test with RXF 393 renal, 108%; with SF-268 CNS, 99.8%; with SF-295 CNS, 114%; with SF-539 CNS it was 91.2%; with UACC-257 melanoma it was 103%.

For `COC(=O)[C@H](Cc1cn(C)cn1)NC(=O)[C@H](CC(=O)OCc1ccccc1)NC(=O)Nc1cc(C(F)(F)F)cc(C(F)(F)F)c1`, the growth with NCI-H23 lung is -83.9% [100 µM] (active); with NCI-H226 lung, -52.9% [100 µM] (active); in the test with NCI-H322M lung it was -96.7% [100 µM] (active); with HOP-62 NSCLC, -100% [100 µM] (active); in the test on A549/ATCC NSCLC it was -80.9% [100 µM] (active); in the test on 786-0 renal, -92% [100 µM] (active). Besides, the growth in the test with COLO 205 colon was -93.7% [100 µM] (active); in the test with DU-145 prostate it was -94.5% [100 µM] (active); in the test with K-562 leukemia, -60.2% [100 µM] (active); with MALME-3M melanoma, -94.4% [100 µM] (active); in the test on MDA-MB-231 breast, -93% [100 µM] (active); in the test on RXF 393 renal it was -81.8% [100 µM] (active). In addition, the growth with SF-268 CNS is -91.4% [100 µM] (active); in the test with SF-539 CNS it was -94.6% [100 µM] (active); in the test with UACC-257 melanoma, -94.9% [100 µM] (active); in the test on M14 melanoma, -93.6% [100 µM] (active).

As to `COc1ccc(/C=C2\CCCC3=C2N=C2SC=NN2C3c2ccc(OC)c(OC)c2)cc1OC` (stereo not given), the growth in the test on NCI-H23 lung is 39.7%; in the test on NCI-H226 lung, 45.3%; in the test with NCI-H322M lung, 38.3%; in the test on HOP-62 NSCLC, 35.3%; with A549/ATCC NSCLC, 31.9%; in the test with 786-0 renal, 70.2%. For the same molecule, the growth is 22.7% in the test on COLO 205 colon; 24.9% in the test on DU-145 prostate; 26.9% with K-562 leukemia; 55.2% with MDA-MB-231 breast; 50.4% with RXF 393 renal; 41.6% in the test with SF-268 CNS. Further, the growth is 46.1% with SF-295 CNS, 37.4% with SF-539 CNS, 54.6% in the test with UACC-257 melanoma and 47.5% in the test with M14 melanoma.
